Values without a mark were called inactive. For some of these results: Potency and affinity values are given separately. Activity calls are given as the source filed them. Unless noted, how the calls were made is not given here.

A short description of assay [1]: antimalarial activity against Dd2 strain (AID 2302;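 active means growth inhibition above 50% at the single 2 µM test dose, taken to imply half-maximal potency below 2 µM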;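 further: 0% = DMSO untreated growth and 100% = chloroquine plus artemisinin killed control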). The note with it: P. falciparum Dd2 in RBCs, LDH growth readout, 72 h; at 2 µM; active compounds read high.
The nature of assay [2]: HepG2 cytotoxicity, primary screen, cytotoxicity control for P. falciparum antimalarial project, cell-based, ATP luminescence (AID 2303;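 active means inhibition above 50%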;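 further: 0% = DMSO wells and 100% = digitonin-killed cells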). The note with it: HepG2 viability, 24-48 h, at 10 µM, active compounds read high.
Assay [3] has as its target L-lactate dehydrogenase (Plasmodium falciparum (isolate CDC / Honduras)) (UniProt Q27743). As to the kind of experiment: PfLDH activity inhibition – cell lysate, 3D7 strain, counter-screen for P. falciparum growth inhibition project (AID 2304).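 Further: 0% = vehicle and 100% = reference inhibitor.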 The note with it: P. falciparum 3D7 crude extract, LDH APAD/NBT absorbance; at 2 µM; active compounds read high.
A short description of assay [4]: inhibition of 3D7 malaria parasite growth – strain 3D7 (AID 2306).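 Further: 0% = DMSO wells and 100% = chloroquine plus artemisinin control wells.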 The note with it: P. falciparum 3D7 erythrocytic growth, LDH absorbance, 72 h; at 2 µM; active compounds read high.
Assay [5] deals with Calcium-dependent protein kinase 1 (Plasmodium falciparum (isolate 3D7)) (UniProt P62344). Put plainly: PfCDPK1 kinase inhibitors, biochemical, TCAMS library (AID 1159585; cut-off not given, nearly all actives have IC50 up to about 0.98 µM;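 further: inhibitors leave more ATP so luminescence rises with inhibition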). As to conditions: recombinant PfCDPK1, Kinase-Glo ATP depletion luminescence. On the technique in general: Kinase-Glo measures the ATP left after a reaction by luminescence.
Assay [6] deals with Plasmodium falciparum protein kinase 6 (PK6, PF3D7_1337100) (UniProt Q8IDW1). Put plainly: PfPK6 kinase inhibitors, biochemical, TCAMS library (AID 1159586). As to conditions: recombinant PfPK6, Kinase-Glo ATP depletion luminescence.
Assay [7] concerns the target Protein kinase 7 (PK7), Plasmodium falciparum 3D7 (PF3D7_0213400) (UniProt Q7YTF7). Put plainly: inhibition of Plasmodium PK7 catalytic activity – biochemical, TCAMS antimalarial set, Kinase-Glo luminescence (AID 1159587). As to conditions: recombinant PfPK7, Kinase-Glo ATP depletion luminescence.
Assay [8] has as its target Calcium-dependent protein kinase 4 (Plasmodium falciparum (isolate 3D7)) (UniProt Q8IBS5). Put plainly: PfCDPK4 kinase inhibitors, biochemical, TCAMS library (AID 1159588; cut-off not given, nearly all actives have IC50 up to about 0.91 µM). As to conditions: recombinant PfCDPK4, Kinase-Glo ATP depletion luminescence.

Chain of L-lactate dehydrogenase (Plasmodium falciparum (isolate CDC / Honduras)) (Q27743 whole entry, looked up): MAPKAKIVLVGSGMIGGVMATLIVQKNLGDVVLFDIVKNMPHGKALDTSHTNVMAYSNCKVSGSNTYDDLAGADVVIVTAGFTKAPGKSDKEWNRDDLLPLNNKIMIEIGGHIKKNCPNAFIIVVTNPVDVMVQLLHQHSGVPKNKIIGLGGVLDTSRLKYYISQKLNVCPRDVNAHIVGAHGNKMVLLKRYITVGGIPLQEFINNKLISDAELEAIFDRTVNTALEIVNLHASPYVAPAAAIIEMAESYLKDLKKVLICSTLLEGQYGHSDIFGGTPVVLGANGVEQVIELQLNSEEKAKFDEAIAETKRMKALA
Chain of Protein kinase 7 (PK7), Plasmodium falciparum 3D7 (PF3D7_0213400) (Q7YTF7 1-343): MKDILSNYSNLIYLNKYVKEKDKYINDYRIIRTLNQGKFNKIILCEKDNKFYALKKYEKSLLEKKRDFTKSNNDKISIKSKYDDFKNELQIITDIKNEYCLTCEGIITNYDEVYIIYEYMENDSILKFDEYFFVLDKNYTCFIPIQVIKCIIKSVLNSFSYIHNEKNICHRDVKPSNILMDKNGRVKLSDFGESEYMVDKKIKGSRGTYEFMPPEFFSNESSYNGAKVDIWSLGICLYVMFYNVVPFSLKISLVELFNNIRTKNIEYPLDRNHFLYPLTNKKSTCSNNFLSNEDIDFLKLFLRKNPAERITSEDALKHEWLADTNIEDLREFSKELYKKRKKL
Chain of Plasmodium falciparum protein kinase 6 (PK6, PF3D7_1337100) (Q8IDW1 1-305): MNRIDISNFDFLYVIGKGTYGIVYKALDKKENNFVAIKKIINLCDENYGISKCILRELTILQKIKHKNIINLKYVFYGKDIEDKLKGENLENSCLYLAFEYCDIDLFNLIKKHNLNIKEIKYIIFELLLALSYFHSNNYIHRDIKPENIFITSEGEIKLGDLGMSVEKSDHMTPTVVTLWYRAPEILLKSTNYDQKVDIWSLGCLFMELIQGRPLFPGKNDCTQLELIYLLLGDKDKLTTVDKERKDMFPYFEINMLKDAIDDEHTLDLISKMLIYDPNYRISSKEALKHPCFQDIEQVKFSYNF
Chain of Calcium-dependent protein kinase 1 (Plasmodium falciparum (isolate 3D7)) (P62344 whole entry, looked up): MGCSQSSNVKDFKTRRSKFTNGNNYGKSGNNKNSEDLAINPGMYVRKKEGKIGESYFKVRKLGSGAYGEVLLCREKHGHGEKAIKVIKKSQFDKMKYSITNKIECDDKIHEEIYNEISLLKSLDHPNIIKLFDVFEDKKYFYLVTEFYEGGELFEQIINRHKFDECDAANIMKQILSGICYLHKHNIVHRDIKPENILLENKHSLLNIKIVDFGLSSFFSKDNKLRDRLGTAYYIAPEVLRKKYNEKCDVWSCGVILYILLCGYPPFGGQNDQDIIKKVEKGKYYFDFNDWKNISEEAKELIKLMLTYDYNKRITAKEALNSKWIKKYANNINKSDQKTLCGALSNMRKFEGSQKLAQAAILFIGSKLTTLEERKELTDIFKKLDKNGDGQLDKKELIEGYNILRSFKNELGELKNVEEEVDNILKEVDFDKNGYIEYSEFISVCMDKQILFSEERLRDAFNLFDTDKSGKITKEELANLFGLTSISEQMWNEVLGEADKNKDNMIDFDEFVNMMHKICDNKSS
Chain of Calcium-dependent protein kinase 4 (Plasmodium falciparum (isolate 3D7)) (Q8IBS5 whole entry, looked up): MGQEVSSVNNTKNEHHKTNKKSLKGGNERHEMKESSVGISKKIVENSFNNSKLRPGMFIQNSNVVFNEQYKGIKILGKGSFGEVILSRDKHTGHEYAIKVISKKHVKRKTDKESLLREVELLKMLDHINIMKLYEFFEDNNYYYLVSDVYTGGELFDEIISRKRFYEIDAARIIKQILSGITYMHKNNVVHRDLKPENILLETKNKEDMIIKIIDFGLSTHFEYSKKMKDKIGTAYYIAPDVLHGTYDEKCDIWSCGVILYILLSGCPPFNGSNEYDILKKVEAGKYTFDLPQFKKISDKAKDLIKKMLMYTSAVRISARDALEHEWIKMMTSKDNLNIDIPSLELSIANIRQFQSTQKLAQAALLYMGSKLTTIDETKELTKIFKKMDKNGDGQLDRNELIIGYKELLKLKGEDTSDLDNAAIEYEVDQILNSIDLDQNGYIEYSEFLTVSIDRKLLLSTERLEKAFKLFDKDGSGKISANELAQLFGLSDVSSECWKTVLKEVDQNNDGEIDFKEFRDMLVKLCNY

Usually inhibition stands for the drop in the measured response relative to a control, in per cent. Turning to `CN(C)CCNCc1ncsc1-c1ccc2c(Nc3ccc(F)cc3Cl)ccnc2c1`, the growth inhibition in assay [1] is 95% (active); in assay [4] it was 100% (active). In addition, the inhibition was -1% in assay [2] and 0% in assay [3]. In addition, the outcome in assay [5], in assay [6], in assay [7] and in assay [8] was inactive.
Turning to `O=[N+]([O-])c1cccc(NC(=S)N2CCCN(Cc3ccc(C(F)(F)F)cc3)CC2)c1`, the growth inhibition is 49% in assay [1] and 90% (active) in assay [4]. Further, the inhibition in assay [2] is 11%; in assay [3], 0%. Further, the result in assay [5], in assay [6], in assay [7] and in assay [8] was inactive.
For `CN(CC(=O)Nc1ccc(F)c(F)c1F)c1ncnc2sc(-c3ccccc3)cc12`, the growth inhibition was 34% in assay [1] and 95% (active) in assay [4]. Also, the inhibition in assay [2] was 0%; in assay [3], 2%. Also, the result in assay [5], in assay [6], in assay [7] and in assay [8] was inactive.
On to `O=C(Nc1cccc(-c2nn3ccccc3c2-c2ccnc(Nc3ccccc3)n2)c1)c1c(F)cccc1F`, for which the growth inhibition in assay [1] and in assay [4] was 98% (active) in each case. Besides, the inhibition in assay [2] is 69% (active); in assay [3] it was -6%. Moreover, the result in assay [5], in assay [6], in assay [7] and in assay [8] was inactive.
For `Cc1cccc(N2C(N)=NC(N)=NC2(C)C)c1C`, the growth inhibition in assay [1] is -2%; in assay [4], 90% (active). The inhibition in assay [2] is -2%; in assay [3], -6%. Moreover, the result in assay [5], in assay [6], in assay [7] and in assay [8] was inactive.
Regarding `COc1ccc2nccc([C@@H](O)CN3CCC(NCc4cn5cc(F)ccc5n4)CC3)c2c1`, the results for the growth inhibition in assay [1] and in assay [4] were 5% and 96% (active), respectively. For the same compound, the inhibition in assay [2] was 19%; in assay [3], -5%. For the same compound, the result in assay [5], in assay [6], in assay [7] and in assay [8] was inactive.
In the case of `CS(=O)(=O)NCCCNCc1cccc(-c2ccc(-c3nc4ccc(C(F)(F)F)cc4[nH]3)s2)c1`, the growth inhibition in assay [1] is 51% (active); in assay [4], 100% (active). Moreover, the results for the inhibition in assay [2] and in assay [3] were 11% and -8%, respectively. Besides, the outcome in assay [5], in assay [6], in assay [7] and in assay [8] was inactive.
On to `N#Cc1cccc(Nc2nccc(Nc3ccc(Oc4ccccc4)cc3)n2)c1`, for which the growth inhibition was 17% in assay [1] and 94% (active) in assay [4]. Further, the inhibition was 12% in assay [2] and -6% in assay [3]. Moreover, the result in assay [5], in assay [6], in assay [7] and in assay [8] was inactive.
In the case of `CC1(C)N=C(N)N=C(N)N1OCCCCOc1ccc(Cl)cc1C1CCCCC1`, the growth inhibition is 97% (active) in assay [1] and 93% (active) in assay [4]. In addition, the inhibition is 56% (active) in assay [2] and 2% in assay [3]. Further, the result in assay [5], in assay [6], in assay [7] and in assay [8] was inactive.
With `COc1ccc(-c2cc3nc4c(c(NCCCn5ccnc5)n3n2)CCCC4)cc1`, the figures for the growth inhibition in assay [1] and in assay [4] were 74% (active) and 95% (active), respectively. Moreover, the inhibition in assay [2] is 5%; in assay [3], -2%. Moreover, the outcome in assay [5], in assay [6], in assay [7] and in assay [8] was inactive.
Take `Cc1ccc(C)c(NC(=O)Nc2ccc(C)c(-c3ccc(C(=O)Nc4ccncc4)cc3)c2)c1`: the results for the growth inhibition in assay [1] and in assay [4] were 59% (active) and 98% (active), respectively. Also, the inhibition in assay [2] was 46%; in assay [3], -3%. Besides, the outcome in assay [5], in assay [6], in assay [7] and in assay [8] was inactive.
As to `N=C(N)c1ccc(C=CC(=O)NCC(O)CNC(=O)C=Cc2ccc(C(=N)N)cc2)cc1` (stereo not given), the growth inhibition in assay [1] is 80% (active); in assay [4], 90% (active). Moreover, the inhibition in assay [2] was -14%; in assay [3], -1%. The outcome in assay [5], in assay [6], in assay [7] and in assay [8] was inactive.
Turning to `C=CCOC(=O)N1CCC(CNCc2cccc(-c3ccc(-c4nc5c(C)cccc5[nH]4)cc3)c2)C1` (stereo not given), the growth inhibition in assay [1] was 82% (active); in assay [4], 103% (active). Also, the inhibition was 24% in assay [2] and 1% in assay [3]. For the same compound, the outcome in assay [5], in assay [6], in assay [7] and in assay [8] was inactive.
On to `Cc1[nH]c(C)c(-c2ccc(-c3ccc(Cl)cc3)cc2)c(=O)c1Cl`, for which the growth inhibition in assay [1] and in assay [4] was 96% (active) throughout. Also, the inhibition in assay [2] was -9%; in assay [3], -6%. The outcome in assay [5], in assay [6], in assay [7] and in assay [8] was inactive.
As for `COc1ccc(CNC2CCN(C)CC2)cc1-c1ccc(S(=O)(=O)NCc2cccnc2)s1`, the growth inhibition in assay [1] is 3%; in assay [4] it was 100% (active). The inhibition in assay [2] is 10%; in assay [3] it was -4%. Moreover, the result in assay [5], in assay [6], in assay [7] and in assay [8] was inactive.
For `COc1ccc(NC(=O)NC2CCN(CCCOc3cc(C)nc4ccccc34)CC2)cc1OC`, the values for the growth inhibition in assay [1] and in assay [4] were 9% and 97% (active), respectively. Also, the inhibition in assay [2] was 3%; in assay [3], 2%. The outcome in assay [5], in assay [6], in assay [7] and in assay [8] was inactive.
Take `CC1(C)N=C(N)N=C(N)N1OCCCOc1ccccc1Cl`: the growth inhibition was 94% (active) in assay [1] and 96% (active) in assay [4]. For the same compound, the results for the inhibition in assay [2] and in assay [3] were 64% (active) and 1%, respectively. The result in assay [5], in assay [6], in assay [7] and in assay [8] was inactive.
As to `CC(C)c1nc2c(N)nc(N)nc2nc1N`, the growth inhibition is -1% in assay [1] and 84% (active) in assay [4]. Moreover, the inhibition in assay [2] was 64% (active); in assay [3], 2%. The outcome in assay [5], in assay [6], in assay [7] and in assay [8] was inactive.
`CC(CN(C)C)Oc1ccc2[nH]c(-c3cccc(OCc4ccccc4)c3)nc2c1C#N` (stereo not given): the growth inhibition is 94% (active) in assay [1] and 101% (active) in assay [4]. Besides, the inhibition is 57% (active) in assay [2] and -2% in assay [3]. Moreover, the outcome in assay [5], in assay [6], in assay [7] and in assay [8] was inactive.
Consider `CC1CCC2(CC1)N=C(N)N=C(N)N2OCc1cc2ccccc2c2ccccc12` (stereo not given), for which the results for the growth inhibition in assay [1] and in assay [4] were 41% and 97% (active), respectively. Besides, the inhibition was 27% in assay [2] and -2% in assay [3]. In addition, the outcome in assay [5], in assay [6], in assay [7] and in assay [8] was inactive.

For the origin of these results see PubChem BioAssay.
